The record followed here is PubChem BioAssay (Tox21).

Test [1] in a line: Nuclear factor erythroid 2-related factor 2/antioxidant responsive element (Nrf2/ARE) small molecule agonists: qHTS cell viability counter screen in human keratinocytes (AID 1919968; active = well fitted curve in the direction sought with a large enough effect in the repeat runs; an effect the other way counts as inactive or inconclusive; note: nearly all actives have a fitted effect of over 55% in size). The method, boiled down: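 Seed 1,500 KeratinoSens cells per well, then incubate 5 h at 37 C/5% CO2. Add compounds in DMSO and incubate 23 h. Add CellTiter-Fluor, wait 1 h and read fluorescence.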

Test [2] concerns the target KiSS-1 receptor (Homo sapiens) (UniProt Q969F8). The test is described as follows: Human kisspeptin (KISS1R) small molecule agonists, calcium flux assay in KISS1R-HEK293 cells (AID 1920064; active = well fitted curve in the direction sought with a large enough effect in the repeat runs; an effect the other way counts as inactive or inconclusive). The gist of the method:
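Cells plated and incubated 18 h; dye added, 1 h at 37 C; compounds in DMSO pinned in; signal read at 480/540 nm every second for 3 min. Each compound tested at 15 concentrations in triplicate.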

A short description of test [3]: p53 small molecule agonists, cell-based qHTS assay with human liver microsomes (AID 1963577).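 Note: p53 response element beta-lactamase reporter cells with liver microsomes plus NADPH.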 The gist of the method:
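16 h, 37 C exposure of p53RE-bla cells to compounds with human liver microsomes and NADPH (0.5 mg/mL final each); detection via LiveBLAzer mixture, 2 h dark at room temperature.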

A short description of test [4]: p53 small molecule agonists, cell-based qHTS assay with rat liver microsomes (AID 1963578). The method, boiled down:
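With rat liver microsomes and NADPH present (0.5 mg/mL final each), p53RE-bla cells are treated with compound for 16 h at 37 C. LiveBLAzer detection mixture is then applied for 2 h at room temperature in the dark.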

A short description of test [5]: p53 small molecule agonists, cell-based qHTS assay with human liver microsomes: qHTS cell viability counter screen (AID 1963579). Note: nearly all actives have a fitted effect of over 45% in size. The method, boiled down: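 In this multiplexed counter screen, the reporter plates were subsequently treated with CellTiter-Glo so that cell viability, reflected by luminescence, could be recorded for p53RE-bla cells dosed 16 h with compounds under microsomal activation (HLM and NADPH).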

Test [6] is described as follows: p53 small molecule agonists, cell-based qHTS assay with rat liver microsomes: qHTS cell viability counter screen (AID 1963580). Note: nearly all actives have a fitted effect of over 45% in size. The gist of the method: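 In HCT-116 cells carrying a p53 response element-bla reporter, compounds were metabolically activated in situ by rat liver microsomes with NADPH over 16 h. Cell ATP content then served as the cytotoxicity measure.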

Test [7] can be described thus: p53 small molecule agonists, cell-based qHTS assay: qHTS cell viability counter screen (AID 1963581). Note: nearly all actives have a fitted effect of over 45% in size. The method, boiled down: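 Cells: HCT-116 with p53 response element-driven beta-lactamase. Treatment: 16 h, 37 C, compounds in DMSO. Read: CellTiter-Glo luminescence after 30 min RT.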
Test [8] is described as follows: p53 small molecule agonists, cell-based qHTS assay (AID 1963582; active = well fitted activation curve with a large enough effect in the signal ratio in the repeat runs, not every such curve was filed as active; the % refers to the signal ratio). The method, boiled down:
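Quantitative HTS in p53RE-bla cells: after a 5 h settling period, compounds delivered in DMSO were left on cells for 16 h at 37 C, and reporter induction was measured as fluorescence following 2 h substrate loading.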

Test [9] has as its target 5-hydroxytryptamine receptor 2A (Homo sapiens) (UniProt P28223). The test is described as follows: 5-hydroxytryptamine receptor 2A (HTR2A) small molecule antagonists, cell-based qHTS assay (AID 1963586). Note: nearly all actives have a fitted effect of over 45% in size. The method, boiled down:
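Antagonist-mode intracellular calcium assay: DOI (4 nM) added after 5 min compound pre-incubation at room temperature to dye-loaded HTR2A-CHO cells. Fluorescence followed for 3 min, sampled every second.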

The target is the same in test [10]. The test is described as follows: 5-hydroxytryptamine receptor 2A (HTR2A) small molecule agonists, cell-based qHTS assay (AID 1963587). Note: nearly all actives have a fitted effect of over 30% in size. Note: potency is the fitted concentration of half-maximal effect. The method, boiled down:
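HTR2A-CHO cells, plated 18 h at 37 C/5% CO2, dye-loaded 1 h at 37 C; compounds in DMSO added by pin tool (agonist mode). Intracellular calcium flux read as kinetic fluorescence on FDSS over 2 min at 1 s intervals.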

Test [11] has as its target Muscarinic acetylcholine receptor M1 (Homo sapiens) (UniProt P11229). The test is described as follows: Cholinergic receptor muscarinic 1 (CHRM1) small molecule antagonists, cell-based qHTS assay (AID 1963588). Note: nearly all actives have a fitted effect of over 40% in size. The method, boiled down: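 CHRM1-CHO calcium-flux assay, antagonist mode. Cells were seeded 18 h, dye-loaded 1 h at 37 C and given compound for 5 min at RT, then acetylcholine was added at 50nM. FDSS fluorescence was read 3 min; 15 concentrations, three runs.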

The target is the same in test [12]. The test is described as follows: Cholinergic receptor muscarinic 1 (CHRM1) small molecule agonists, cell-based qHTS assay (AID 1963589). Note: nearly all actives have a fitted effect of over 35% in size. Note: potency is the fitted concentration of half-maximal effect. The method, boiled down: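 Agonist-mode qHTS in CHO cells stably carrying human muscarinic M1. Intracellular calcium is tracked by fluorescence every second after compound transfer; each compound runs at 15 concentrations in three independent runs.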

Test [13] deals with Gonadotropin-releasing hormone receptor (Homo sapiens) (UniProt P30968). The test is described as follows: Human gonadotropin-releasing hormone receptor (GnRHR) small molecule agonists, calcium flux assay in GnRHR-HEK293 cells (AID 1920063). Note: nearly all actives have a fitted effect of over 35% in size. The method, boiled down: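 Cells: HEK293 stably expressing human GnRHR. Steps: overnight (18 h) culture, 1 h calcium dye loading at 37 C, compound addition, kinetic fluorescence read at 480/540 nm. Each compound tested at 15 concentrations in triplicate.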
Chain of Gonadotropin-releasing hormone receptor (Homo sapiens) (P30968 whole entry, looked up): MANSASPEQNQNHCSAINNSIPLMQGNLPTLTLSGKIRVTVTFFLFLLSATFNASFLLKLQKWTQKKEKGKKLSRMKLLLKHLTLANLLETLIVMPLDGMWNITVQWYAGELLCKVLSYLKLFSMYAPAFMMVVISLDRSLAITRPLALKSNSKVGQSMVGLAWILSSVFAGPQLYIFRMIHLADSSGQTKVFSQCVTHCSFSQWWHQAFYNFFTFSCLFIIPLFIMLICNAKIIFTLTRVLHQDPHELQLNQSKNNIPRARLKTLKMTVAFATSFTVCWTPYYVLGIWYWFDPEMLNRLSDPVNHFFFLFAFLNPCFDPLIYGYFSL

Test [14] is described as follows: G protein-coupled receptor (GPCR) small molecule agonists, calcium flux assay: HEK293 wild type cell line counter screen (AID 1920065). The method, boiled down: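 Counter-screen of the Tox21 10K library for non-specific calcium release: dye-loaded cells received compounds in DMSO and were monitored by kinetic fluorescence (480/540 nm, 3 min). Fifteen concentrations, run in triplicate.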

A short description of test [15]: cAMP Responsive Elements (CRE) small molecule agonists, cell-based qHTS assay (AID 1963590). The method, boiled down:
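Agonist mode qHTS in CRE-bla HEK 293T cells: compounds dosed from DMSO for 3 h at 37 C/5% CO2, followed by LiveBLAzer B/G FRET substrate for 2 h at room temperature.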

Test [16] in a line: cAMP Responsive Elements (CRE) small molecule antagonists, cell-based qHTS assay (AID 1963591; active = well fitted inhibition curve with a large enough effect in the signal ratio in the repeat runs, not every such curve was filed as active; the % refers to the signal ratio). The gist of the method:
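Antagonist mode: test compounds are co-incubated with the adenylyl cyclase activator NKH477 (0.25 uM final) on CRE-bla HEK293T cells for 3 h at 37 °C, followed by LiveBLAzer substrate loading.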

Test [17] concerns the target Beta-2 adrenergic receptor (Homo sapiens) (UniProt P07550). The test can be described thus: Adrenergic beta2 receptor (ADRB2) small molecule antagonists, cell-based qHTS assay (AID 1963592). Note: series mostly up to about 92 µM; nearly all actives have a fitted effect of over 50% in size. The method, boiled down:
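Cells (CHO, stable ADRB2 overexpression) incubated 18-20hr at 37C; compounds added from DMSO; agonist mix (1nM isoproterenol, 100uM IBMX, 25uM Ro-20-1724) added; 0.5hr RT; d2-cAMP and anti-cAMP-cryptate added; 1hr RT; 665/615 nm read.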

Test [18] has the same target. The test can be described thus: Adrenergic beta2 receptor (ADRB2) small molecule agonists, cell-based qHTS assay (AID 1963593).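 Note: CHO cells stably overexpressing human ADRB2.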 The method, boiled down: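 CHO cells stably over-expressing ADRB2 were plated overnight at 37C, then dosed with compounds plus a stimulation mix containing 100uM IBMX and 25uM Ro-20-1724 for 0.5hr at room temperature. cAMP was measured by HTRF competition, 1hr.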

Test [19] addresses D(2) dopamine receptor (Homo sapiens) (UniProt P14416). The test is described as follows: Dopamine D2 receptor (DRD2) small molecule agonists, cell-based qHTS assay (AID 1963594). Note: nearly all actives have a fitted effect of over 35% in size. The gist of the method:
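HEK293 cells stably expressing DRD2 were cultured 24 h at 37 C, then given Ro20-1724 (0.1 mM final) and compounds for 10 min at room temperature. NKH477 (200nM) was then added for 30 min. cAMP was read by HTRF.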

For test [20] the target is unchanged. The test can be described thus: Dopamine D2 receptor (DRD2) small molecule antagonists, cell-based qHTS assay (AID 1963595; active = well fitted inhibition curve with a large enough effect in the signal ratio in the repeat runs, with a control signal flat; the % refers to the signal ratio). The gist of the method:
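HEK293 cells stably expressing DRD2 were preincubated with 0.1 mM Ro20-1724, then with compound for 10 min at room temperature. Cells were stimulated with 200 nM NKH477 plus 12 nM quinpirole for 30 min, and cAMP was read by HTRF.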

Structures are written as SMILES. “And” between values parts separate entries of the source, which are not always exact repeats. Identical values can stand only once. Results filed as inconclusive are left out. Some compounds were tested as several samples or in several runs, with calls that do not always agree. The source made the active and inactive calls. Unless noted, calls come from the whole dose curve.
% is set by controls: 0 for no effect and ±100 for the full control effect.

Chain of 5-hydroxytryptamine receptor 2A (Homo sapiens) (P28223 whole entry, looked up): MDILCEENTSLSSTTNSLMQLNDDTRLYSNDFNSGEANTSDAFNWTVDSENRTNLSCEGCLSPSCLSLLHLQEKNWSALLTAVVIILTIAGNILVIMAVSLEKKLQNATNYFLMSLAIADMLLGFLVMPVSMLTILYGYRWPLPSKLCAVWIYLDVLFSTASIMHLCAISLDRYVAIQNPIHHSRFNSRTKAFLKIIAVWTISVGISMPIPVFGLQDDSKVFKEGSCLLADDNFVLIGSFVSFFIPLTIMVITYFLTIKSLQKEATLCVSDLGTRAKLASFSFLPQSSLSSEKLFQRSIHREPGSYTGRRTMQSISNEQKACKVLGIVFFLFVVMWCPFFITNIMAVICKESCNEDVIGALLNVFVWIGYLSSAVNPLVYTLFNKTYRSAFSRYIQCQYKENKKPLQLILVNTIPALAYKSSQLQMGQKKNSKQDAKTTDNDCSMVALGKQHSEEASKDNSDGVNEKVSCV
Chain of Beta-2 adrenergic receptor (Homo sapiens) (P07550 whole entry, looked up): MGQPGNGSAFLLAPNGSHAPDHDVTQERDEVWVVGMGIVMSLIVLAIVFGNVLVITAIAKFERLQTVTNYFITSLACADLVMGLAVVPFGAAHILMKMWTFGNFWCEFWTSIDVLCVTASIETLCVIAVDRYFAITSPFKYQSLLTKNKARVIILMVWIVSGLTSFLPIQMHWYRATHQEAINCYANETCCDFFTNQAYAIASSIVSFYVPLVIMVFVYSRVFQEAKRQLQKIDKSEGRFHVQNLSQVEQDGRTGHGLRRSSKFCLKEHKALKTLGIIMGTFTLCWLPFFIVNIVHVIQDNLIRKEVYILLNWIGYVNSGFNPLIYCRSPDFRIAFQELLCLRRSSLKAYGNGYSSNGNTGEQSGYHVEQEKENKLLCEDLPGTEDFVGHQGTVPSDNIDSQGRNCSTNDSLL
Chain of D(2) dopamine receptor (Homo sapiens) (P14416 whole entry, looked up): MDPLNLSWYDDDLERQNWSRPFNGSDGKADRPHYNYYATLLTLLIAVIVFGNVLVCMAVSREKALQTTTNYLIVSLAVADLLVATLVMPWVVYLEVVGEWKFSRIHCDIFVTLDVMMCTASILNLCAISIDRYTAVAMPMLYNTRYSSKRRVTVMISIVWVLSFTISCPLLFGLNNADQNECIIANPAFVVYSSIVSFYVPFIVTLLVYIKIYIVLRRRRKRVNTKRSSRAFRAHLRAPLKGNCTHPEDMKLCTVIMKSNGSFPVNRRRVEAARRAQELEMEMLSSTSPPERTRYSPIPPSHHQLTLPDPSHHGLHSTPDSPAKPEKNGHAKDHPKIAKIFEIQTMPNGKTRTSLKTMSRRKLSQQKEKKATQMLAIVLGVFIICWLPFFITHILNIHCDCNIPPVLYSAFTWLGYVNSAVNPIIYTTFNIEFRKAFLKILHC
Chain of KiSS-1 receptor (Homo sapiens) (Q969F8 whole entry, looked up): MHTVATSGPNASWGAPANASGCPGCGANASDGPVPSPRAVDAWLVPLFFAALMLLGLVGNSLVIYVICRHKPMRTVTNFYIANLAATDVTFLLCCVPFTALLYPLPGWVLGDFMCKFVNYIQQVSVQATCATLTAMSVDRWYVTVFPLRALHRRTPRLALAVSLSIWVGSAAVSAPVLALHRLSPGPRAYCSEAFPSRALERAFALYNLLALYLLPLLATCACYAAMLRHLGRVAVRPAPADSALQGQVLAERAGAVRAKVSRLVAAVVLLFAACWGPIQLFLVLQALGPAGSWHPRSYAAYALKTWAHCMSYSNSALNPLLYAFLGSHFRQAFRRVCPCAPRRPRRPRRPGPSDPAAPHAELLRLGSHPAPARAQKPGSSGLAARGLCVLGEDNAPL
Chain of Muscarinic acetylcholine receptor M1 (Homo sapiens) (P11229 whole entry, looked up): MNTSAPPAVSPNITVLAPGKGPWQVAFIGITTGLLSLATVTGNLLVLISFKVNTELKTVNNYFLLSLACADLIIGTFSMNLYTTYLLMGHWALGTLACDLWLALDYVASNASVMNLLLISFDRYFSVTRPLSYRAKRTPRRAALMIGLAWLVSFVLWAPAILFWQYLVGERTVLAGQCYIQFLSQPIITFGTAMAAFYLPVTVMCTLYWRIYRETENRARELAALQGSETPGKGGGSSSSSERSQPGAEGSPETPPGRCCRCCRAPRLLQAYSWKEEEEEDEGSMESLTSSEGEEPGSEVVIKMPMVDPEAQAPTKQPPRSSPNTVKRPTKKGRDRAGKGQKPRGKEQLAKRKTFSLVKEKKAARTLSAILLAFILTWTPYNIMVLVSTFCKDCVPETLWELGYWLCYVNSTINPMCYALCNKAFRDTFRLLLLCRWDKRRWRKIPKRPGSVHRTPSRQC

For the compound `Nc1ccc(N)c(Cl)c1`, the Potency result in test [1], in [2], in test [3], in [4], in test [5] and in test [6] was “inactive” each time. Further, the Potency entry in test [7], in test [8], in test [9] and in test [11] was “inactive” in each case. For the same compound, the Potency entry in test [10] was “inactive and 21.9 µM (active)”; in [12] it was “inactive and 43.6 µM (active)”.

In the case of `CC(=O)c1ccc2ccccc2c1`, the Potency entry in test [1], in test [13], in test [2], in test [14], in [3] and in test [4] was “inactive” each time. Besides, the Potency entry in [5], in test [6], in [7], in test [8], in test [10] and in [12] was “inactive” throughout. Besides, the Potency entry in test [15], in [16], in test [17], in test [18], in test [19] and in test [20] was “inactive” in each case.

On to `CC(C)(C)NC[C@H](O)COc1nsnc1N1CCOCC1`, for which the Potency entry in [1], in [13], in test [2], in [14], in test [3] and in test [4] was “inactive” throughout. Further, the Potency result in [5], in test [6], in test [7], in test [8], in [15] and in test [16] was “inactive” in each case. Further, the Potency entry in test [19] and in test [20] was “inactive” each time.

For `Nc1c(NC/C=C\COc2cc(CN3CCCCC3)ccn2)c(=O)c1=O`, the activity change, negative = cytotoxicity in test [1] is 1.77% [at 19 µM] (inactive); in test [5], 5.4% [at 13.5 µM] (inactive); in test [6] it was 1.94% [at 13.5 µM] (inactive); in test [7] it was -0.902% [at 13.5 µM] (inactive). The activity change in test [13] was -0.254% [at 11.8 µM, stronger effect = higher value] (inactive). The activation in test [2] was 1.38% [at 15.8 µM] (inactive); in test [14], 0.206% [at 11.8 µM] (inactive); in test [3] it was -4.01% [at 13.5 µM] (inactive); in [4], 0.229% [at 13.6 µM] (inactive); in test [8] it was -1.45% [at 13.5 µM] (inactive); in test [10] it was 1.98% [at 15.9 µM] (inactive). The activation was -0.0227% [at 15.8 µM] (inactive) in test [12], 0.666% [at 19 µM] (inactive) in test [15], -3.93% [at 19 µM] (inactive) in test [18] and -7.29% [at 19 µM] (inactive) in test [19]. Besides, the activity, negative = inhibition in test [9] was -23.4% [at 12.7 µM] (inactive); in test [11], -18.5% [at 12.6 µM] (inactive). Moreover, the values for the activity change, negative = inhibition in test [17] and in test [20] were 0.774% [at 19 µM] (inactive) and 0.891% [at 18.9 µM] (inactive), respectively.

For the compound `CCC1COC(=O)O1` (configuration not stated), the Potency result in [1], in test [13], in [2], in test [14], in [3] and in [4] was “inactive” each time. Also, the Potency result in [5], in test [6], in [7], in test [8], in [9] and in [11] was “inactive” in each case. The Potency result in test [12], in [15], in test [16], in [17], in test [18] and in [19] was “inactive” in each case. In addition, the Potency entry in test [20] is “inactive”.

`CC1=CC[C@H](CC=O)C1(C)C`: the Potency entry in [1], in [13], in test [2], in [14], in test [3] and in test [4] was “inactive” throughout. For the same compound, the Potency result in [5], in test [6], in test [7], in test [8], in test [9] and in test [10] was “inactive” each time. Also, the Potency entry in test [11], in test [12], in [15], in [17], in test [18] and in [19] was “inactive” each time.

On to `CCCCC(CC)COCCC#N` (configuration not stated), for which the Potency entry in test [1], in test [13], in test [2], in test [14], in test [3] and in test [4] was “inactive” in each case. Further, the Potency entry in [5], in test [6], in [7], in [8], in test [10] and in test [11] was “inactive” each time. In addition, the Potency entry in [12], in [15], in test [16], in test [17], in test [18] and in [19] was “inactive” each time. Besides, the Potency result in test [20] is “inactive”.

Turning to `O=Cc1ccc([N+](=O)[O-])cc1`, the Potency result in [1], in [13], in test [2], in test [14], in [3] and in test [4] was “inactive” each time. Also, the Potency result in test [5], in [6], in test [7], in test [8], in test [10] and in test [11] was “inactive” in each case. The Potency result in test [12], in [15], in test [16], in test [17], in test [19] and in test [20] was “inactive” in each case.
